Source: PubChem BioAssay (National Center for Advancing Translational Sciences (NCATS))
D3 ag – D3 dopamine receptor (human) agonism. D3R DiscoveRx beta-arrestin cells, luminescence, 90 min. max activation, %. 0.58% of 410,000 active; in the data active = max activation above about 30%
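Agonist-mode cell screen: cells plated at 1500/well and incubated overnight at 37 °C, then exposed to library compounds for 90 min at 37 °C. Detection reagent was added for 30–60 min at room temperature, and luminescence was read.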
TSG101-PTAP inh – blocks PTAP/TSG101 interaction to inhibit HIV-1 budding. AID 493005. Fluorescence polarization, FITC-PTAP peptide / Tsg101 binding. Potency, µM (series often up to 115 µM), hits mostly inhibitors. 340,000 tested, under 10 active. Q99816; active = well fitted inhibition curve with a large enough effect in the main read-out, with a control signal flat, not every such curve was filed as active; inconclusive = small, poorly fitted or top-dose-only effect, or effect the other way, or a change in a side signal; inactive = no such curve, though single readings can be large or run the other way
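Steps: Tsg101 binding domain dispensed (10 uM final), compounds pinned in DMSO, FITC-labeled PTAP-motif peptide added (50 nM final); after 20 min binding at room temperature, polarization measured.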
Mm-Cpn inhibitor – blocks the Methanococcus maripaludis chaperonin Mm-Cpn | 0.031% of 330,000 active | purified Mm-Cpn ATPase, ADP Transcreener TR-FRET | Potency, µM (doses to about 76.9 µM), usual class: inhibitors | AID 504842; active = well fitted inhibition curve with a large enough effect; inconclusive = small, poorly fitted or top-dose-only effect; also: nearly all actives have a fitted effect of over 80% in size
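Compound-treated chaperonin, 25 nM final, turns over 10 uM ATP at 37°C for 30 min following a 10 min preincubation; ADP generated competes with ADP-d2 for Eu-cryptate antibody, lowering FRET.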
DRD3 antagonist – blocks the human D3 dopamine receptor | D3R cells, DiscoveRx beta-arrestin luminescence, antagonist mode; hits give low values | AID 652054 | max response, negative = inhibition, % | 2.5% of 360,000 active | P35462; in the data active = max response below about -50%; inconclusive = no clear call, values can overlap the other calls
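Cells plated overnight at 1500 cells/well, then exposed to library compounds with dopamine controls for 90 minutes at 37 degrees C. DiscoveRx reagent added for 30–60 minutes at room temperature; luminescence read, quantitative HTS format.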
Rango-impB inh – inhibitors of Rango-importin beta complex formation. Potency, µM (series often up to 92.2 µM). 0.031% of 340,000 active. Rango CFP/YFP FRET sensor + importin beta, 45 min. AID 540263; also: nearly all actives have a fitted effect of over 15% in size
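FRET biosensor Rango (snurportin 1 IBB between N-terminal EYFP and C-terminal Cerulean), 50 nM in PBS/1 mM DTT/0.02% Tween-20/0.1% BSA, preincubated 5 min RT with compound; 0.125 microM importin beta added, 45 min RT, CFP/YFP FRET ratio read.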
Rango dissoc inh – inhibition of RanGTP-driven Rango-importin beta dissociation | O95149+P62826 | Biochemical FRET Rango-importin beta, RanGTP-induced dissociation | Potency, µM (series often up to 46.1 µM) | 0.071% of 340,000 active | AID 540253; also: nearly all actives have a fitted effect of over 45% in size
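Compounds preincubate 5 min with complex of recombinant Rango and importin beta in PBS with 1 mM DTT. Ran (0.6 uM) loaded with 2 mM GTP plus 0.2 uM RCC1 starts dissociation; FRET is recorded 45 min later.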
Each line names hits and unclear results; the compound was inactive in the other large screens. In the library only some 2.9% were active in any assay of this set; here they are far more common. Unless noted, calls follow the shape of the full dose curve.

CC1Sc2ccc(C#N)cc2N(Cc2cccc(C(F)(F)F)c2)C1=O (stereo unspecified)	DRD3 antagonist -51 (no result: TSG101-PTAP inh, Mm-Cpn inhibitor, Rango-impB inh, Rango dissoc inh)
COc1ccc(C(CNC(=O)c2ccco2)N2CCCCC2)cc1 (stereo unspecified)	none
O=c1[nH]nc(Cc2ccc(-c3cccc(Cl)c3)o2)c2ccccc12	DRD3 antagonist -61
CCOc1cc2c(cc1OCC)C(CC(=O)O)N(C(=O)Nc1ccc(Br)c(C)c1)CC2 (stereo unspecified)	none (no result: TSG101-PTAP inh, Mm-Cpn inhibitor, DRD3 antagonist, Rango-impB inh, Rango dissoc inh)
CC1Sc2ccccc2N(Cc2ccc(OC(F)(F)F)cc2)C1=O (stereo unspecified)	none (no result: TSG101-PTAP inh, Mm-Cpn inhibitor, Rango-impB inh, Rango dissoc inh)
COc1ccc(OC)c(CNC(=O)c2cc3c(=O)oc4ccc(C)cc4c3s2)c1	none (no result: TSG101-PTAP inh, Mm-Cpn inhibitor, DRD3 antagonist, Rango-impB inh, Rango dissoc inh)
Cc1ccc(C)c(C(=O)C(C)OC(=O)c2cccn2C)c1 (stereo unspecified)	DRD3 antagonist -51
COC(=O)c1ccc(CNC(=O)CNc2cc(C(F)(F)F)ccc2N2CCOCC2)cc1	DRD3 antagonist -57
Cc1ccc2oc(=O)n(CCNC(=O)Nc3ccccc3Cl)c2c1	none (no result: TSG101-PTAP inh, Mm-Cpn inhibitor, DRD3 antagonist, Rango-impB inh, Rango dissoc inh)
COc1ccc(CCN(C)CCCC(C#N)(c2ccc(OC)c(OC)c2)C(C)C)cc1OC (stereo unspecified)	DRD3 antagonist -88 (no result: D3 ag, TSG101-PTAP inh, Mm-Cpn inhibitor, Rango-impB inh, Rango dissoc inh)
O=C(COc1cccc2cccnc12)NCC(F)(F)F	none
COc1cc(/C=C2/C(=O)CNC2=O)ccc1O	none
Cc1ccc(-c2nc3c(C)cc(Br)cn3c2Cc2cccc(F)c2)cc1	DRD3 antagonist -57 (no result: TSG101-PTAP inh, Mm-Cpn inhibitor, Rango-impB inh, Rango dissoc inh)
Cc1ccc(NCCC(=O)c2ccc(Cl)cc2)cc1C	none
OC1(Cc2cc(-c3ccccc3)no2)CCN(CCCc2ccccc2)CC1	DRD3 antagonist -75.1, Rango-impB inh inconclusive
O=C(Nc1nc(-c2ccccc2)c(-c2ccccc2)o1)c1ccc(F)cc1	DRD3 antagonist -100
COc1ccc(-c2cc(C(F)(F)F)nc(SCC(=O)N3CCCCC3)n2)cc1	none (no result: TSG101-PTAP inh, Mm-Cpn inhibitor, DRD3 antagonist, Rango-impB inh, Rango dissoc inh)
O=C(O)c1ccc2c(c1)C(=O)N(Cc1ccccc1)C2=O	DRD3 antagonist -51
N#CC(C#N)=C1C=CC=CN1/C(=C\c1ccccc1Cl)C(=O)c1ccccc1	DRD3 antagonist -104, Rango-impB inh inconclusive, Rango dissoc inh inconclusive
O=C(NCc1cccc(F)c1)c1ccc(NC(=O)c2nsc3ccccc23)cc1	none (no result: TSG101-PTAP inh, Mm-Cpn inhibitor, DRD3 antagonist, Rango-impB inh, Rango dissoc inh)
CCOc1ccc(/C=C(\C#N)C(=O)Nc2sc3c(c2C(=O)OC)CCC3)cc1OC	none (no result: TSG101-PTAP inh, Mm-Cpn inhibitor, DRD3 antagonist, Rango-impB inh, Rango dissoc inh)
CCc1ccc(NC(=S)N(CCN2CCCCC2)Cc2ccco2)cc1	DRD3 antagonist -68
NC(=O)c1cccc(-c2ccnc3c2CC(C(=O)NCc2ccco2)O3)c1 (stereo unspecified)	DRD3 antagonist inconclusive (no result: TSG101-PTAP inh, Mm-Cpn inhibitor, Rango-impB inh, Rango dissoc inh)
CC(=O)NC(C)CCc1ccccc1 (stereo unspecified)	none
COc1cc(OC)c(NC(=O)C(C)n2c(=O)cc(-c3ccccc3)c3c(C)nn(C)c32)cc1Cl (stereo unspecified)	none (no result: TSG101-PTAP inh, Mm-Cpn inhibitor, DRD3 antagonist, Rango-impB inh, Rango dissoc inh)
CN1CCN(C(c2ccc(Cl)cc2)c2cc(Cl)c3cccnc3c2O)CC1 (stereo unspecified)	DRD3 antagonist -99
O=C(Oc1ccc(N2C(=O)CCC2=O)cc1)c1ccccc1Cl	none
CCOC(=O)c1c(C)oc2ccc(OCC(=O)C(C)(C)C)cc12	none
COc1cc(OC)cc(C(=O)Oc2c(CN3CCOCC3)cc(Cl)c3cccnc23)c1	DRD3 antagonist -64
C/C(=C\c1ccccc1)CN1CCN(c2cccc(Cl)c2)CC1	DRD3 antagonist -137
CCc1ccc(NC(=S)N(CCCN2CCOCC2)Cc2ccco2)cc1	Mm-Cpn inhibitor inconclusive
Cc1ccc(CN2CCCn3nc(C(=O)NC(C)C)cc3C2=O)cc1	none (no result: TSG101-PTAP inh, Mm-Cpn inhibitor, DRD3 antagonist, Rango-impB inh, Rango dissoc inh)
Cc1n[nH]c(C)c1S(=O)(=O)N(CC(=O)NCc1ccccc1Cl)c1ccc(C(C)C)cc1	none (no result: TSG101-PTAP inh, Mm-Cpn inhibitor, DRD3 antagonist, Rango-impB inh, Rango dissoc inh)
COc1cc(/C=N/NC(N)=S)cc(Br)c1OCc1ccccc1F	DRD3 antagonist -51
O=C1c2ccc3c4c(ccc(c24)C(=O)N1c1cccc(O)c1)CC3	Rango-impB inh inconclusive
Cc1ccc(Nc2ccc(N3CCN(C(=O)c4ccc([N+](=O)[O-])cc4)CC3)nn2)cc1	none (no result: TSG101-PTAP inh, Mm-Cpn inhibitor, DRD3 antagonist, Rango-impB inh, Rango dissoc inh)
O=c1cc(-c2c(F)c(F)c(F)c(F)c2F)oc2ccccc12	DRD3 antagonist -67
COCCCNC(=O)Cn1ccc(N)nc1=O	D3 ag 37.7
Cc1ccc(S(=O)(=O)c2nc(S(=O)(=O)c3ccc(C)cc3)c(N3CCN(CCO)CC3)s2)cc1	DRD3 antagonist -92
CO[C@H]1C=CO[C@@]2(C)Oc3c(C)c(O)c4c(O)c(c5c(nc6cc(C)ccn65)c4c3C2=O)NC(=O)/C(C)=C\C=C[C@H](C)[C@H](O)[C@@H](C)[C@@H](O)[C@@H](C)[C@H](OC(C)=O)[C@@H]1C	none (no result: TSG101-PTAP inh, Mm-Cpn inhibitor, DRD3 antagonist, Rango-impB inh, Rango dissoc inh)
CSc1cccc(NC(=S)N(CCCN2CCC(C)CC2)Cc2cccs2)c1	DRD3 antagonist -76
CC(=O)Nc1ccc(NC(=O)C2Cc3c(-c4ccco4)ccnc3O2)cc1 (stereo unspecified)	DRD3 antagonist -61.0 (no result: TSG101-PTAP inh, Mm-Cpn inhibitor, Rango-impB inh, Rango dissoc inh)
CC(=O)Nc1cccc(-c2ccnc3c2CC(C(=O)NCc2cccs2)O3)c1 (stereo unspecified)	DRD3 antagonist -77.5 (no result: TSG101-PTAP inh, Mm-Cpn inhibitor, Rango-impB inh, Rango dissoc inh)
CC1=C(C(N)=O)C(c2ccc(C(C)C)cc2)n2nc(SCc3ccccc3)nc2N1 (stereo unspecified)	none (no result: TSG101-PTAP inh, Mm-Cpn inhibitor, DRD3 antagonist, Rango-impB inh, Rango dissoc inh)
